Assay results as given in PubChem BioAssay (NCATS).
Several values for one entry are separate records, joined by “and”; a condition that tells them apart may be missing. Equal entries are not always repeated. Inconclusive results are not listed. Activity calls are given as the source filed them. Unless noted, calls follow the shape of the dose curve; as a rule, active = well fitted curve in the direction sought with a large enough effect; inconclusive = small, poorly fitted or top-dose-only effect, or another doubt; inactive = no such curve, though single readings can be large; an effect the other way counts as inactive or inconclusive.

Columns and labels:
Hek293T = assay: Primary qHTS to identify gynecologic anti-cancer compounds using libraries of approved drugs and bioactive compounds (AID 1345084); settings: Gynecologic cancer cell panel viability, ATPlite luminescence, 48 h, control line for the selectivity index; series mostly up to 57.5 µM; also: nearly all actives have a fitted effect of over 55% in size; also: potency is read from the fitted curve at half-maximal effect
Method in brief: (§1)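 Five-point cytotoxicity, 48 h drug exposure at 37 C, 5% CO2, on cells seeded 16 h beforehand. ATP content read by ATPlite luminescence.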

JEG-3 = assay: as above; settings: Gynecologic cancer cell panel viability, ATPlite luminescence, 48 h; series mostly up to 57.5 µM
Method in brief: as §1

OV90 = assay: as above; settings: Gynecologic cancer cell panel viability, ATPlite luminescence, 48 h; series mostly up to 57.5 µM
Method in brief: as §1

PA-1 = assay: as above; settings: Gynecologic cancer cell panel viability, ATPlite luminescence, 48 h; series mostly up to 57.5 µM
Method in brief: as §1

SKOV3 = assay: as above; settings: Gynecologic cancer cell panel viability, ATPlite luminescence, 48 h; series mostly up to 57.5 µM
Method in brief: as §1

Tov-21-G = assay: as above; settings: Gynecologic cancer cell panel viability, ATPlite luminescence, 48 h; series mostly up to 57.5 µM
Method in brief: as §1

Tov112D = assay: as above; settings: Gynecologic cancer cell panel viability, ATPlite luminescence, 48 h; series mostly up to 57.5 µM
Method in brief: as §1

[1] = Drug repurposing screens with cells derived from glioblastoma tumor samples (AID 1345199); settings: GBM patient neurospheres viability, ATP luminescence, 48 h; also: nearly all actives have a fitted effect of over 40% in size; also: potency is read from the fitted curve at half-maximal effect; as to activity, negative = cell killing: % is scaled to controls: 0 for no effect and ±100 for the full control effect
Method in brief: (§2)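 Four patient lines of CD133+ GBM neurospheres were screened at several concentrations; hits were retested in those lines plus three slower-growing GBM lines, using 48-hour treatment and ATP-based viability.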

astro = assay: as above; settings: viability, ATP luminescence, 48 h; series mostly up to 45.9 µM
Method in brief: as §2

[2] = qHTS assay for small molecule activators of the human pregnane X receptor (PXR) signaling pathway (AID 720659; call rule not given here; also: 0% is about no effect)
[3] = molecular target: Nuclear receptor subfamily 1 group I member 2 (Rattus norvegicus) (UniProt Q9R1A7); assay: qHTS assay for small molecule activators of the rat pregnane X receptor (rPXR) signaling pathway (AID 651751; call rule not given here; also: 0% is about no effect); settings: rPXR reporter cells, luciferase (One-Glo), 24 h
Sequence of Nuclear receptor subfamily 1 group I member 2 (Rattus norvegicus) (Q9R1A7 whole entry, looked up): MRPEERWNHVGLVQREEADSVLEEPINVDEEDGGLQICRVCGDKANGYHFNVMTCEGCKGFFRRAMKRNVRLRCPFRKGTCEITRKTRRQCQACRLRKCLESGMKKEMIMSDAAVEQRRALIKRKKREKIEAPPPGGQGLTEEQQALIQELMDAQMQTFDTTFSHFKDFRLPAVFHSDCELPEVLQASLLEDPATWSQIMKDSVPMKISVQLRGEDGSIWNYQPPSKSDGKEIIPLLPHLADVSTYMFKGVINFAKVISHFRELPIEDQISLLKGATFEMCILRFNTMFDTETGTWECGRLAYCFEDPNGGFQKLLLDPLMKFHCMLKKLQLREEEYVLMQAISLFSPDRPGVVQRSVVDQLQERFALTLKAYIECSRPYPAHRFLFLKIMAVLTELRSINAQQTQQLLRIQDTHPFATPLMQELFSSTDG

[4] = at 45.9 µM (top of the series), tumour line B
[5] = at 45.9 µM (top of the series), tumour line D
[6] = at 46.1 µM (top of the series), tumour line C
[7] = at 46 µM (top of the series), tumour line A

CS(=O)(=O)CCNCc1ccc(-c2ccc3ncnc(Nc4ccc(OCc5cccc(F)c5)c(Cl)c4)c3c2)o1
inactive: Potency (Hek293T) | Potency (JEG-3) | Potency (OV90) | Potency (PA-1) | Potency (SKOV3) | Potency (Tov-21-G) | Potency (Tov112D) | activity, negative = cell killing [1, 4] -6.77% | activity, negative = cell killing [1, 5] -7.21% | activity, negative = cell killing [1, 6] -22.4% | Potency (astro)

O=C1N(c2ccccc2)c2ccccc2C1(Cc1ccncc1)Cc1ccncc1
inactive: Potency (Hek293T) | Potency (JEG-3) | Potency (OV90) | Potency (PA-1) | Potency (SKOV3) | Potency (Tov-21-G) | Potency (Tov112D) | activity, negative = cell killing [1, 4] -5.15% | activity, negative = cell killing [1, 5] -2.7% | activity, negative = cell killing [1, 6] -22.5% | Potency (astro)

CCN1CCCC1CNC(=O)c1cc(S(=O)(=O)CC)c(N)cc1OC (stereo unspecified)
inactive: Potency (Hek293T) | Potency (JEG-3) | Potency (OV90) | Potency (PA-1) | Potency (Tov-21-G) | Potency (Tov112D) | activity, negative = cell killing [1, 4] 6.58% | activity, negative = cell killing [1, 5] -2.77% | activity, negative = cell killing [1, 6] -4.87% | Potency (astro)

CC(C(=O)O)c1cccc(C(=O)c2ccccc2)c1 (stereo unspecified)
inactive: Potency (Hek293T) | Potency (JEG-3) | Potency (OV90) | Potency (PA-1) | Potency (Tov-21-G) | Potency (Tov112D) | activity, negative = cell killing [1, 4] -12.8% | activity, negative = cell killing [1, 5] -8.28% | activity, negative = cell killing [1, 7] -32% | activity, negative = cell killing [1, 6] 2.51% | Potency (astro)

Cc1ccc(-c2cc(C(F)(F)F)nn2-c2ccc(S(N)(=O)=O)cc2)cc1
active: Potency ([1]; tumour line A) 8.91 µM
inactive: Potency (Hek293T) | Potency (JEG-3) | Potency (OV90) | Potency (PA-1) | Potency (SKOV3) | Potency (Tov-21-G) | Potency (Tov112D) | activity, negative = cell killing [1, 4] 2.4% | activity, negative = cell killing [1, 6] 15.9% | Potency (astro)

CNCCCC12CCC(c3ccccc31)c1ccccc12
inactive: Potency (Hek293T) | Potency (JEG-3) | Potency (Tov-21-G) | Potency (Tov112D) | activity, negative = cell killing [1, 6] 31.2%
active: Potency (OV90) 17.8 µM | Potency (SKOV3) 11.2 µM | Potency ([1]; tumour line A) 7.94 µM | Potency ([1]; tumour line B) 17.8 µM | Potency ([1]; tumour line D) 22.4 µM

C[C@H]1c2cccc(O)c2C(O)=C2C(=O)[C@]3(O)C(O)=C(C(N)=O)C(=O)[C@@H](N(C)C)[C@@H]3[C@@H](O)[C@@H]21
inactive: Potency (Hek293T) | Potency (JEG-3) | Potency (OV90) | Potency (PA-1) | Potency (SKOV3) | Potency (Tov-21-G) | Potency (Tov112D) | activity, negative = cell killing [1, 4] -22.1% | activity, negative = cell killing [1, 5] -13% | Potency (astro)

O=C(c1ccc(OCCN2CCCCC2)cc1)c1c(-c2ccc(O)cc2)sc2cc(O)ccc12
inactive: Potency (Hek293T) | Potency (JEG-3) | Potency (OV90) | Potency (Tov-21-G) | Potency (Tov112D)
active: Potency (astro) 17.8 µM

CC(C)Cc1ccc(C(C)C(=O)O)cc1 (stereo unspecified)
inactive: Potency (Hek293T) | Potency (JEG-3) | Potency (OV90) | Potency (PA-1) | Potency (Tov-21-G) | Potency (Tov112D) | activity, negative = cell killing [1, 4] -11.8% | activity, negative = cell killing [1, 5] -6.13% | activity, negative = cell killing [1, 7] -21.1% | activity, negative = cell killing [1, 6] -7.76% | Potency (astro) | outcome [2]

NC(CO)C(=O)NNCc1ccc(O)c(O)c1O (stereo unspecified)
inactive: Potency (Hek293T) | Potency (JEG-3) | Potency (OV90) | Potency (Tov-21-G) | Potency (Tov112D) | activity, negative = cell killing [1, 4] -5.28% | activity, negative = cell killing [1, 5] -22% | activity, negative = cell killing [1, 7] -18.9% | activity, negative = cell killing [1, 6] 12.3% | Potency (astro)

Cc1cn([C@H]2C[C@H](N=[N+]=[N-])[C@@H](CO)O2)c(=O)[nH]c1=O
inactive: Potency (Hek293T) | Potency (JEG-3) | Potency (OV90) | Potency (SKOV3) | Potency (Tov-21-G) | Potency (Tov112D) | activity, negative = cell killing [1, 4] -5.14% and -10.6% | activity, negative = cell killing [1, 5] -11% and -22.6% | activity, negative = cell killing [1, 6] -8.55% and -21.3% | Potency (astro) | max response [3] -4.33% and 1.62%

CN(C)c1nc(N(C)C)nc(N(C)C)n1
inactive: Potency (Hek293T) | Potency (JEG-3) | Potency (OV90) | Potency (PA-1) | Potency (Tov-21-G) | Potency (Tov112D) | activity, negative = cell killing ([1]; at 20 µM (top of the series), tumour line C) 0.771% | activity, negative = cell killing ([1]; at 21.2 µM (top of the series), tumour line B) -14% | activity, negative = cell killing ([1]; at 21.2 µM (top of the series), tumour line D) -14.3% | activity, negative = cell killing ([1]; at 21.3 µM (top of the series), tumour line A) -32% | Potency (astro)

CC(COc1ccccc1)N(CCCl)Cc1ccccc1 (stereo unspecified)
active: Potency ([1]; tumour line A) 20 µM
inactive: Potency (Hek293T) | Potency (JEG-3) | Potency (OV90) | Potency (PA-1) | Potency (SKOV3) | Potency (Tov-21-G) | Potency (Tov112D) | activity, negative = cell killing [1, 4] -26.4% | activity, negative = cell killing [1, 6] -13% | Potency (astro)

CC#C[C@]1(O)CC[C@H]2[C@@H]3CCC4=CC(=O)CCC4=C3[C@@H](c3ccc(N(C)C)cc3)C[C@@]21C
inactive: Potency (Hek293T) | Potency (JEG-3) | Potency (OV90) | Potency (PA-1) | Potency (SKOV3) | Potency (Tov-21-G) | Potency (Tov112D) | outcome [2]

Nc1c2c(nc3ccccc13)CCCC2
inactive: Potency (Hek293T) | Potency (JEG-3) | Potency (OV90) | Potency (PA-1) | Potency (Tov-21-G) | Potency (Tov112D) | activity, negative = cell killing [1, 4] 1.31% | activity, negative = cell killing [1, 6] -23.5% | Potency (astro) | max response [3] 4.58% | outcome [2]
active: Potency ([1]; tumour line A) 20 µM

NC12CC3CC(CC(C3)C1)C2
inactive: Potency (Hek293T) | Potency (JEG-3) | Potency (OV90) | Potency (PA-1) | Potency (SKOV3) | Potency (Tov-21-G) | Potency (Tov112D) | activity, negative = cell killing [1, 4] -22.3% | activity, negative = cell killing [1, 7] 14.4% | activity, negative = cell killing [1, 6] 2.2% | Potency (astro)
